This is a sample that favours compounds with a hit; in the whole collection about 3.3% have one here.
PLK1 PBD block: blocks phosphopeptide binding to human PLK1 polo-box domain; Potency, µM, without a hit: max response, negative = inhibition, actives largely listed as inhibitors; AID 720504; Plk1 PBD binding of FITC phosphopeptide, fluorescence polarization; actives 2.8% (n = 360,000); P53350; also: potency is read from the fitted curve at half-maximal effect; series mostly up to about 57 µM; nearly all actives have a fitted effect of over 65% in size
Target sequence (P53350 whole entry, looked up, the tested form may be a part): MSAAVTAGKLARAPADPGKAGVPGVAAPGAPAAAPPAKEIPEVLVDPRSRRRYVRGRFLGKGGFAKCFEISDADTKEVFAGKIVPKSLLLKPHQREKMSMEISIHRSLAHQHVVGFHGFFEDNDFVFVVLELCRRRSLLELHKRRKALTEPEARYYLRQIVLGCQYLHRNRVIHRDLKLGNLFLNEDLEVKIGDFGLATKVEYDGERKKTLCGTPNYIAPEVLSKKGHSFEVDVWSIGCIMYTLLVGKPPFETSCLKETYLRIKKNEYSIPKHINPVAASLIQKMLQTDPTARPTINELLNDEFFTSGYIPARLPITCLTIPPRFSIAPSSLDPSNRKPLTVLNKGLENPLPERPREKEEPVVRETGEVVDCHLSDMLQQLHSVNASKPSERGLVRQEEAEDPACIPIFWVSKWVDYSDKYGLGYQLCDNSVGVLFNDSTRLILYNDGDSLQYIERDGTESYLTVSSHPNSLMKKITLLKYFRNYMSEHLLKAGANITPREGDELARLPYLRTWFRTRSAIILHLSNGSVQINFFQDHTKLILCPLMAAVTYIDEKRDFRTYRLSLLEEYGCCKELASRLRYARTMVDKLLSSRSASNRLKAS
PI5P4K alpha inh: PI5P4K alpha (human) kinase inhibition; actives 1.2% (n = 330,000); PI5P4Kalpha enzyme, ADP-Glo luminescence, 60 min; stronger effect = lower value; max response, %; P48426; AID 652105; active = max response of -50% or lower; inconclusive = between -30% and -50%; inactive = -30% or higher; also: value at the top dose of about 77 µM
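Enzyme plus substrate dispensed, test compounds pinned in, then ATP (5 microM final) added. After 60 min at RT, ADP-Glo reagent 1 for 45 min and reagent 2 for 30 min preceded luminescence imaging.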
WRN inhibitor: inhibitors of human WRN helicase. Q14191. WRN helicase unwinding, fluorescent forked duplex, kinetic. actives 0.46% (n = 360,000). Potency, µM (highest dose often 114 µM), for the others: at the highest dose activity change, negative = inhibition, actives largely listed as inhibitors; also: potency is read from the fitted curve at half-maximal effect; nearly all actives have a fitted effect of over 55% in size
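Kinetic red-fluorescence monitoring (525/598 nm) tracks WRN helicase activity after 100 nM fluorophore-quencher forked duplex and 2 mM ATP are added to 20 nM enzyme pretreated 15 min at room temperature with compound.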
USP1-UAF1 inh: USP1/UAF1 (human) deubiquitinase inhibition | Potency, µM (highest dose often 57.1 µM), without a hit: top-dose activity change, negative = inhibition, hits mostly inhibitors | recombinant USP1/UAF1, Ub-Rhodamine cleavage fluorescence | actives 0.23% (n = 390,000) | AID 743255 | O94782; also: potency is read from the fitted curve at half-maximal effect; nearly all actives have a fitted effect of over 60% in size
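USP1/UAF1 complex at 1 nM was preincubated with compound for 15 min at room temperature, then Ub-Rho substrate (150nM final) was added. Fluorescence (480/540 nm) was read kinetically, 6 reads every 60 seconds.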
USP2a inh: USP2a (human) protease inhibition | O75604 | USP2 core, Ub-CHOP2 coupled fluorogenic reporter, 485/531 | Potency, µM (series often up to 38.3 µM), for the others: top-dose activity change, negative = inhibition, hits mostly inhibitors | actives 0.01% (n = 330,000);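 also: potency is read from the fitted curve at half-maximal effect; plate controls were DMSO wells for no effect and full inhibition by NEM control for full effect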
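Cell-free coupled assay: 10nM USP2 core preincubated 30min RT with compound in Tris-HCl pH 8.0/CaCl2/CHAPS buffer, then 25nM Ub-CHOP2 and 25nM reporter substrate; fluorescence (Ex 485/Em 531) read after 60min RT, normalized to NEM inhibition, concentration-response curves fitted.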
An asterisk follows results filed as active; ? = inconclusive; . = no result given; [ ] = dose if it differs, or a comment. Unless noted, calls follow the shape of the dose curve; as a rule, active = well fitted curve in the direction sought with a large enough effect; inconclusive = small, poorly fitted or top-dose-only effect, or another doubt; inactive = no such curve, though single readings can be large; an effect the other way counts as inactive or inconclusive. Unless noted, % is scaled to controls: 0 for no effect and ±100 for the full control effect.

SMILES	PLK1 PBD block	PI5P4K alpha inh	WRN inhibitor	USP1-UAF1 inh	USP2a inh
COc1ccc(C(=O)OCC2CC(c3ccccc3)=NO2)cc1OC (centres undefined)	11µM*	-14	3%	-13%	7%
S=c1[nH]nc(-c2ccc(Cl)cc2)n1-c1ccc(Cl)cc1	?	0	-11%	0%	1%
O=C(CSc1ccc(-c2ccccn2)nn1)N1CCCC1	13µM*	-26	-11%	-10%	1%
CCC(Cc1ccccc1)NC(=O)CSc1ccsc1[N+](=O)[O-] (centres undefined)	-6%	0	1%	-13%	1%
COc1cccc(OC)c1C(=O)NCCSC1CCCCC1	27µM*	1	0%	-20%	-3%
Cc1oc(-c2ccc(C(=O)NCc3ccccc3F)cc2)nc1COc1ccccc1	.	.	.	-26%	.
COc1cccc(OCc2nc(-c3cccc([N+](=O)[O-])c3)no2)c1	-6%	-5	-2%	-16%	-7%
Cc1nc(SCc2cccc(C(=O)O)c2)nc2c1CCCC2	27µM*	-10	-6%[57.1 µM]	-1%	-1%
COc1ccccc1C(=O)Nc1ccc2c(c1)CCCN2C(=O)c1cccs1	-22%	1	4%	-10%	0%
Clc1nssc1=Nc1ccccc1	2.4µM*	-57*	?	-13%	-4%
Cc1ccc(S(=O)(=O)Nc2ccc3c(c2)c(C(=O)OC(C)C)c(C)n3S(=O)(=O)c2ccc(C)cc2)cc1	.	.	.	-9%	.
COCCCN(C(=S)Nc1cc(Cl)cc(Cl)c1)C(C)c1ccncc1 (centres undefined)	21µM*	12	-10%	-20%	0%
O=C(Oc1ccc(=O)[nH]n1)c1ccccc1	?	3	1%	?	.
Cc1c(C(=O)NCc2ccco2)oc2ccc(Br)cc12	-7%	-3	-15%	-14%	-2%
CSc1ccc(CCNC(=O)Cn2nc(C)n3c(cc4sccc43)c2=O)cc1	.	.	.	-23%	.
Cc1cc(C)c2c(c1)OC(=O)CC2c1ccccc1C (centres undefined)	27µM*	?	-6%	-8%	-6%
CN(C)c1ccc(/C=C/c2cccc[n+]2[O-])cc1	13%	4	9%	?	4%
CC1=NN(c2ccc(C)cc2)C(=O)/C1=C/c1ccc(-c2cc([N+](=O)[O-])ccc2O)o1	?	-94*	?	-6%	?
O=S(=O)(/C=C/c1ccccc1)NC1CCCCCCC1	4%	-5	-11%	-16%	0%
C/C(=N/NC(N)=S)c1cc2ccc(O)cc2oc1=O	30%	?	-5%	?	3%
Cc1ccc(CNC(=O)CSc2ncc(S(=O)(=O)c3ccc(C)c(Cl)c3)c(=O)[nH]2)cc1	.	.	.	-31%	.
CCC(=O)Nc1ccc(C(=O)Cn2ncc(Cl)c(Cl)c2=O)cc1	-12%	-56*	-6%[11.6 µM]	-13%	1%
C/C(=N\NC(=O)c1ccccc1)c1cc2cc([N+](=O)[O-])ccc2oc1=O	24µM*	3	?	-7%	4%
CNc1c2cccc(C)c2nc2c(C(=O)NCCN(C)C)cccc12	17µM*	6	-10%	-17%	.
CCCCCCC(=O)N(O)C1CC(=O)N(c2ccc(Cl)cc2)C1=O (centres undefined)	?	-26	79µM*	-10%	2%
SMILES	PLK1 PBD block	PI5P4K alpha inh	WRN inhibitor	USP1-UAF1 inh	USP2a inh
CC1=C(C(=O)Nc2cc(Cl)ccc2C)C2(CCCCC2)OC1=O	.	.	.	-13%	.
CC(/C=C/c1ccco1)=N\NC(=O)c1cc(Cl)ccc1O	?	-80*	?	-26%	13%
O=S(=O)(c1cccc(C(F)(F)F)c1)N1CCC(c2cc(-c3cccc4ccccc34)n[nH]2)CC1	19µM*	-12	-12%	-14%	-1%
C[C@H](CO)N1C[C@H](C)[C@@H](CN(C)CC2CCCCC2)Oc2c(NC(=O)Cc3ccccc3)cccc2C1=O	19µM*	-18	3%	-16%	-9%
O=c1[nH]c(CS(=O)(=O)c2ccccc2)nc2ccccc12	-5%	-17	2%	2%	0%
COC(=O)C(=C/C(C)=C/c1cccs1)C(=O)OC	19µM*	-3	0%	-12%	-3%
Cc1nc2ccccc2c2c(N)c3ccccc3n12	12µM*	6	-9%	-21%	11%
COc1ccccc1NC(=O)Cn1c(=O)n(CCc2ccccc2)c(=O)c2c3c(sc21)CN(C(C)=O)CC3	.	.	.	-17%	.
O=c1[nH]c(/C=C/c2ccc(Cl)cc2Cl)c([N+](=O)[O-])c(=O)[nH]1	-15%	-78*	-32%	-14%	2%
N#C/C(=C\C=C\c1ccccc1)c1nc(-c2ccc3c(c2)OCO3)cs1	?	2	-6%	?	3%
O=C(CCCCl)Nc1c2c(nn1-c1ccccc1)CSC2	-10%	0	-5%[57.1 µM]	-21%	1%
CC(NCCC(Cc1ccccc1)c1ccco1)c1ccccc1 (centres undefined)	30µM*	4	5%	-16%	1%
CCOCCn1c(=O)c2c(nc3n2CC(C)CN3Cc2ccccc2)n(C)c1=O (centres undefined)	30µM*	-12	3%	-18%	6%
CCN1C(=O)/C(=C/C=C2/Sc3ccccc3N2CCO)SC1=S	-11%	-26	-6%	-16%	16%
CC1(C)Cc2c(C#N)c(N)n(-c3ccccc3)c(=S)c2CO1	11µM*	0	0%	-10%	0%
S=c1[nH]c2cc(Cl)ccc2s1	1.9µM*	.	-9%	?	2%
Cn1c(=O)n(Cc2ccccc2Cl)c(=O)c2c1[nH]c(=S)n2C	17µM*	-56*	?	-17%	4%
COc1ccccc1-c1noc(-c2ccc(NC(C)C)c([N+](=O)[O-])c2)n1	.	.	.	-17%	.
O=C(O)c1ccc(S(=O)(=O)NCc2cccnc2)cc1	2%	-3	-3%	-16%	6%
C=CCn1c(Sc2ncc([N+](=O)[O-])s2)n[nH]c1=O	1.2µM*	-9	-35%	-10%	8%
Cc1ccc2[nH]c(=O)c(CN(Cc3cccnc3)Cc3nnnn3CC3CCCO3)cc2c1 (centres undefined)	-14%	1	-10%	-19%	-2%
Cc1cc(C(=O)CSc2nnnn2-c2ccc(O)cc2)c(C)n1C	24µM*	-23	?	-4%	1%
C=CCOc1cccc(C(=O)N2CCCC(Nc3ccc4c(c3)OCCO4)C2)c1 (centres undefined)	5%	0	5%	-6%	0%
O=Cc1cnc(N2CCCCC2)s1	2%	2	-6%	-14%	1%
Oc1ccc(Cl)cc1N=Nc1ccccc1	0%	16	-1%	-23%	-1%
CC1C(=O)NN=C1C(=O)N/N=C\c1ccc(O)cc1O (centres undefined)	-15%	-60*	-6%	-12%	4%

From PubChem BioAssay
